PubChem BioAssay (Tox21)
Inconclusive results are not listed. Active and inactive are the calls of the source. Unless noted, calls come from the whole dose curve; as a rule, active = well fitted curve in the direction sought with a large enough effect in the repeat runs; inconclusive = weak or mixed curves; inactive = no such curve, though single readings can be large; an effect the other way counts as inactive or inconclusive.

Assays:
[1] = qHTS assay to identify small molecule antagonists of the vitamin D receptor (VDR) signaling pathway - cell viability counter screen (AID 743225); note: nearly all actives have a fitted effect of over 50% in size
Method in brief: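 Cytotoxicity toward the VDR-bla HEK 293T line was scored by ATP-based CellTiter-Glo luminescence, read in the wells already used for the beta-lactamase readout after 16 h compound treatment under 3 nM 1-alpha,25-dihydroxyvitamin D3 stimulation.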

[2] = qHTS assay to identify small molecule agonists of the NFkB signaling pathway (AID 1159509; active = well fitted curve in the direction sought with a large enough effect in the signal ratio in the repeat runs, not every such curve was filed as active; the % refers to the signal ratio; note: series mostly up to about 61 µM)
Method in brief: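 Beta-lactamase reporter assay run in quantitative high-throughput format on an NF-kB-responsive ME-180 line, with 5 hr compound treatment and a FRET-based blue/green fluorescence readout.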

[3] = qHTS assay to identify small molecule agonists of the NFkB signaling pathway - cell viability counter screen (AID 1159515; calls by dose curve; note: series mostly up to about 61 µM; nearly all actives have a fitted effect of over 55% in size)
Method in brief: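 Tox21 library compounds were tested for cytotoxicity against NFkB-bla ME-180 cells during a 5 hr exposure at 37 C. CellTiter-Glo luminescence served as the viability read-out.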

[4] = qHTS assay to identify small molecule agonists of the endoplasmic reticulum stress response signaling pathway (AID 1159516; active = well fitted activation curve with a large enough effect in the signal ratio in the repeat runs, not every such curve was filed as active; the % refers to the signal ratio)
Method in brief: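 Fluorescence at 460 and 530 nm (405 nm excitation) reports beta-lactamase from an ER stress response element in HeLa cells treated 5 hr at 37 C.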

[5] = qHTS assay to identify small molecule agonists of the endoplasmic reticulum stress response signaling pathway - cell viability counter screen (AID 1159517; calls by dose curve; note: series mostly up to about 61 µM; nearly all actives have a fitted effect of over 50% in size)
Method in brief: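 Steps: seed 1,500 ESRE-bla HeLa cells per well; incubate overnight at 37 C, 5% CO2; add compounds in DMSO for 5 hr; run FRET substrate 2 hr RT; add CellTiter-Glo, wait 30 min, read luminescence.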

[6] = qHTS assay to identify small molecule antagonists of the retinoid-related orphan receptor gamma (ROR-gamma) signaling pathway - cell viability counter screen (AID 1159520); note: nearly all actives have a fitted effect of over 50% in size
Method in brief: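 Tet-on ROR gamma CHO cells were given compounds for 2 hr, then doxycycline hyclate at 1 uM final, and incubated 16 hr at 37 C. Viability was measured as ATP content by CellTiter-Glo luminescence.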

[7] = biological target: Nuclear receptor ROR-gamma (Homo sapiens) (UniProt P51449); test: qHTS assay to identify small molecule antagonists of the retinoid-related orphan receptor gamma (ROR-gamma) signaling pathway (AID 1159521;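 note: CHO cells with doxycycline inducible ROR-gamma driving an RORE luciferase reporter; top concentration of the series differs between compounds; nearly all actives have a fitted effect of over 50% in size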)
Method in brief: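 Readout: ONE-Glo luciferase luminescence, 30 min at room temperature. System: Tet-on RORγ CHO, RORE-LUC. Sequence: compound 2 h, doxycycline 1 uM final, 16 h at 37 C.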

[8] = qHTS assay to identify small molecule agonists of the AP-1 signaling pathway - cell viability counter screen (AID 1159525; calls by dose curve; note: nearly all actives have a fitted effect of over 55% in size)
Method in brief: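 Same-well cytotoxicity counter screen of the Tox21 10K library in ME-180 cells. The readout is ATP-dependent luminescence after 5 h compound treatment. Data are normalised to DMSO and tetra n-octyl ammonium bromide controls.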

[9] = qHTS assay to identify small molecule agonists of the AP-1 signaling pathway (AID 1159526; calls by dose curve)
[10] = biological target: Retinoic acid receptor RXR-alpha (Homo sapiens) (UniProt P19793); test: qHTS assay to identify small molecule agonists of the RXR signaling pathway (AID 1159527; calls by dose curve; note: nearly all actives have a fitted effect of over 35% in size)
Chain of Retinoic acid receptor RXR-alpha (Homo sapiens) (P19793 whole entry, looked up): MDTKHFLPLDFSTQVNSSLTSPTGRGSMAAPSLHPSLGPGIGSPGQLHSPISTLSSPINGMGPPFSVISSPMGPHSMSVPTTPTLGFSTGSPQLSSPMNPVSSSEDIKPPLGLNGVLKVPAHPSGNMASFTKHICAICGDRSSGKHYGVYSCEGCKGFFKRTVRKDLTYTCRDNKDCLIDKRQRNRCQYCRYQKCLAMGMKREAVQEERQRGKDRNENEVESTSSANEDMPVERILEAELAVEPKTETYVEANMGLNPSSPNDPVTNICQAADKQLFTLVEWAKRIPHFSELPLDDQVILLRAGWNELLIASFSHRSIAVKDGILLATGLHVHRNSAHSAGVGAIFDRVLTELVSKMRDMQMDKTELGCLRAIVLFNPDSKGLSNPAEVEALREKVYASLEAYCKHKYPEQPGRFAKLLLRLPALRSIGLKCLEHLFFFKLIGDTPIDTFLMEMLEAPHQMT
Method in brief: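 Reporter activation is measured as beta-lactamase activity via FRET substrate cleavage (emission 460/530 nm) in HEK 293T cells expressing an RXR-alpha-driven bla construct, following 16 hr compound exposure at 37 C.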

[11] = qHTS assay to identify small molecule agonists of the RXR signaling pathway - cell viability counter screen (AID 1159529)
Method in brief: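 Tox21 10K compounds were tested for cytotoxicity against GeneBLAzer RXR-alpha HEK 293T cells grown in 2% charcoal-stripped FBS. Exposure lasted 16 hr at 37 C, 5% CO2; viability read by CellTiter-Glo luminescence.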

[12] = qHTS assay to identify small molecule antagonists of the retinoid acid receptor (RAR) signaling pathway - cell viability counter screen (AID 1159551); note: nearly all actives have a fitted effect of over 35% in size
Method in brief: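 In this counter screen, the RARE-luciferase line C3RL4 was exposed for 6 h at 37 C and 5% CO2 to compounds with retinol at 1 uM final. Cellular ATP, read by luminescence, served as the viability measure.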

[13] = qHTS assay to identify small molecule antagonists of the retinoic acid receptor (RAR) signaling pathway (AID 1159552; note: nearly all actives have a fitted effect of over 50% in size)
Method in brief: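 Overnight-plated C3RL4 reporter cells get compound, then retinol to 1 uM final; plates sit 6 hr at 37 C, 5% CO2. A luciferase reagent is added and light output recorded after 30 min at room temperature.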

[14] = qHTS assay to identify small molecule agonists of the retinoic acid receptor (RAR) signaling pathway (AID 1159553)
Method in brief: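 In this cell-based screen, 1,000 C3RL4 cells per well were cultured overnight, dosed with test chemicals in DMSO for 6 hr, and assessed for RARE luciferase luminescence.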

[15] = qHTS assay to identify small molecule antagonists of the estrogen related receptor (ERR) signaling pathway from Tox21 library - cell viability counter screen (AID 1224834); note: nearly all actives have a fitted effect of over 30% in size
Method in brief: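 Counter screen run in ERR cells (2,000 cells/well): cells pre-incubated 6 h, then treated with compounds for 17.5 h at 37 C. Fluorescence was read 30 min after CellTiter-Fluor addition.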

[16] = biological target: Luciferin 4-monooxygenase (Photinus pyralis) (UniProt P08659); test: qHTS assay to identify small molecule inhibitors of firefly luciferase (AID 1224835); note: series mostly up to about 120 µM; nearly all actives have a fitted effect of over 25% in size
Chain of Luciferin 4-monooxygenase (Photinus pyralis) (P08659 whole entry, looked up): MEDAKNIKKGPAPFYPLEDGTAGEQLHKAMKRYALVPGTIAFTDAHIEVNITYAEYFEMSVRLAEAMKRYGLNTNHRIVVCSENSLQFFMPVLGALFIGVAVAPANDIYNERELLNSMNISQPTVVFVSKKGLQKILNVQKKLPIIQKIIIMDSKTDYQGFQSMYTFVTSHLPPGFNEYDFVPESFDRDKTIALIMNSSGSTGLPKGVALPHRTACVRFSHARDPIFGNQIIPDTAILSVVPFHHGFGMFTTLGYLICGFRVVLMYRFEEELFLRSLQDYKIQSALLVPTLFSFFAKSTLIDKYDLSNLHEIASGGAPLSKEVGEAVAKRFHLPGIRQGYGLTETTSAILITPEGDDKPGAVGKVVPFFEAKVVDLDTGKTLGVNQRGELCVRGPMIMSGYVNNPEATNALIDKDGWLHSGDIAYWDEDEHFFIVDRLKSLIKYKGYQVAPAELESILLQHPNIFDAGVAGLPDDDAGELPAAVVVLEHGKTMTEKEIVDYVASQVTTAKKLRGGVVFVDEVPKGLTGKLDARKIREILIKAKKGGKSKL
Method in brief: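 Biochemical qHTS: compounds run as interplate titrations against purified firefly enzyme, with D-luciferin and ATP each at its KM concentration. Light output recorded by CCD imaging.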

[17] = qHTS assay to identify small molecule agonists of the constitutive androstane receptor (CAR) signaling pathway - cell viability counter screen (AID 1224836); note: series mostly up to about 92 µM; nearly all actives have a fitted effect of over 45% in size
Method in brief: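 Fluorescence from CellTiter-Fluor indicates live cells after 23 h exposure. The human hepatoma line expresses hCAR and a CYP2B6-2.2kb reporter. Incubation medium contains 0.75 uM PK11195 (final).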

[18] = qHTS assay to identify small molecule antagonists of the constitutive androstane receptor (CAR) signaling pathway - cell viability counter screen (AID 1224837); note: series mostly up to about 92 µM; nearly all actives have a fitted effect of over 45% in size
Method in brief: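 CITCO at 50 nM final was added alongside compounds (15 concentrations) to double-stable hCAR/CYP2B6-2.2kb HepG2 cells. Following 23 hr at 37 C, cell viability was quantified by CellTiter-Fluor fluorescence intensity.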

[19] = biological target: Nuclear receptor subfamily 1 group I member 3 (Homo sapiens) (UniProt Q14994); test: qHTS assay to identify small molecule antagonists of the constitutive androstane receptor (CAR) signaling pathway (AID 1224838); note: nearly all actives have a fitted effect of over 40% in size
Chain of Nuclear receptor subfamily 1 group I member 3 (Homo sapiens) (Q14994 whole entry, looked up): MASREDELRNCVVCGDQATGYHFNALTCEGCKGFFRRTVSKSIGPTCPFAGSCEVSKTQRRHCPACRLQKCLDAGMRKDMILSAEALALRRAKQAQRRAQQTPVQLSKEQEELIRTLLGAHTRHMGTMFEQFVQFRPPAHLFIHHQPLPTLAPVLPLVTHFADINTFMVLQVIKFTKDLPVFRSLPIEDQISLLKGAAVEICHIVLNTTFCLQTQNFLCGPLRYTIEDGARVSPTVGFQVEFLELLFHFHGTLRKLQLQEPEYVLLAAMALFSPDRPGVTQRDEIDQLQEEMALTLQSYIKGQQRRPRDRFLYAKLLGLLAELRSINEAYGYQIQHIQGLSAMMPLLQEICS
Method in brief: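 Inhibition of CITCO-driven (50 nM final) CYP2B6 reporter expression is measured in HepG2 cells stably carrying hCAR. Fifteen compound concentrations are applied for 24 h at 37 C, followed by luciferase luminescence.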

[20] = biological target: Nuclear receptor subfamily 1 group I member 3 (Homo sapiens) (UniProt Q14994); test: qHTS assay to identify small molecule agonists of the constitutive androstane receptor (CAR) signaling pathway (AID 1224839); note: series mostly up to about 92 µM; nearly all actives have a fitted effect of over 15% in size
Method in brief: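 Stable hCAR/CYP2B6-2.2kb HepG2 line in DMEM with 10% FBS; compounds (15 concentrations) and 0.75 uM PK11195 final, 24 h at 37 C/5% CO2, then ONE-Glo luminescence after 30 min.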

Measured: Potency

O=C(CCCl)NCCc1ccccc1
inactive: [1] | [2] | [3] | [4] | [5] | [6] | [7] | [8] | [9] | [10] | [11] | [12] | [13] | [14] | [15] | [16] | [17] | [18] | [19] | [20]

CCOc1ccccc1OCC1CNCCO1 (stereo not drawn)
inactive: [1] | [2] | [3] | [4] | [5] | [6] | [7] | [8] | [9] | [10] | [11] | [12] | [13] | [14] | [15] | [16] | [17] | [18] | [19]

CCCCCCCCCCCCCCCCCC#N
inactive: [1] | [2] | [3] | [4] | [5] | [6] | [7] | [8] | [9] | [10] | [11] | [12] | [13] | [14] | [15] | [16] | [17] | [18] | [19] | [20]

CC(C)=CCC/C(C)=C/COC=O
inactive: [1] | [2] | [3] | [4] | [5] | [6] | [7] | [8] | [9] | [10] | [11] | [12] | [13] | [14] | [15] | [16] | [17] | [18] | [19] | [20]

CCNC(=O)NCc1cccc(Cl)c1
inactive: [1] | [2] | [3] | [4] | [5] | [6] | [7] | [8] | [9] | [10] | [11] | [12] | [13] | [14] | [15] | [16] | [17] | [18] | [19] | [20]

O=[N+]([O-])c1c(Cl)cc(Cl)cc1Cl
inactive: [1] | [2] | [3] | [4] | [5] | [6] | [7] | [8] | [9] | [10] | [11] | [12] | [13] | [14] | [15] | [16] | [17] | [18] | [19]
